Source: PubChem BioAssay (NCATS)
Results filed as inconclusive are left out. The source made the active and inactive calls. Unless noted, calls come from the whole dose curve; as a rule, active = well fitted curve in either direction with a large enough effect (not every such curve was filed as active); inconclusive = small, poorly fitted or top-dose-only effect, or another doubt; inactive = flat fitted curve, though single readings scatter.

Experiments:
[1] = target: Lysosomal acid glucosylceramidase (Homo sapiens) (UniProt P04062); experiment: Glucocerebrosidase-p2 (AID 348; in the data active = potency below about 10 µM; note: potency is the fitted concentration of half-maximal effect); settings: purified GBA, blue fluorogenic substrate, 40 min
In short: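 Compounds titrated from 0.6 nM upwards against 0.2 nM enzyme in pH 5.9 citric acid/KH2PO4, taurocholate, tween-20; blue fluorogenic substrate 80 uM, 40 min room temperature, stopped and read Ex 365/Em 440 for AC50.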

[2] = AP1 Signaling Pathway (AID 357); settings: ME-180 AP-1-bla reporter, EGF-induced, beta-lactamase ratio, 5 h; at 7.69 µM (top of the series) unless noted;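 note: ME-180 reporter cells stimulated with EGF at its EC50 level; % is set by controls: 0 for no effect and ±100 for the full control effect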
In short: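 A ratiometric CCF4 readout (405 nm excitation; 460 and 530 nm emission) quantified AP-1-driven beta-lactamase in ME-180 cells after 5 h with compound and EC50 EGF; AC50 values were derived for activators and inhibitors.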

[3] = NFAT Signaling Pathway (AID 444); settings: Jurkat NFAT-bla M1, carbachol, beta-lactamase ratio, 5 h; at 7.69 µM (top of the series) unless noted;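 note: carbachol stimulus at about its EC50 of 1 µM final; % is set by controls: 0 for no effect and ±100 for the full control effect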
In short: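 Jurkat cells carrying an NFAT-driven β-lactamase reporter and co-transfected muscarinic M1 receptor were treated with compound plus carbachol (1 uM final, an EC50 level) for 5 h at 37 °C. CCF4 loading followed for 1 h at RT; 460/530 nm ratio gave %activity.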

[4] = Stat Signaling Pathway (AID 446); settings: ME-180 SIE beta-lactamase reporter, IL-6 stimulated, 5 h; at 7.69 µM (top of the series) unless noted;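 note: ME-180 cervical cancer cells given 40 pM IL-6 alongside compound; SIE-controlled beta-lactamase reporter measured as 460/530 nm FRET emission ratio; % is set by controls: 0 for no effect and ±100 for the full control effect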
In short: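 ME-180 cells carrying a SIE-driven beta-lactamase reporter are stimulated with 40 pM IL-6 for 5 h at 37C in the presence of compound. The 460/530 nm FRET substrate ratio is read after 2.5 h at RT. Data are normalised to 300 pM IL-6 and to 125 nM JAK inhibitor controls.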

[5] = target: Glucocorticoid receptor (Homo sapiens) (UniProt P04150); experiment: GR-GFP Redistribution (AID 450;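 active = compounds whose dose series gives a full or clear partial fitted curve of increased nuclear translocation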; note: potency is the fitted concentration of half-maximal effect); settings: U2OS GR-GFP nuclear translocation, laser cytometry, 2 h
[6] = target: Mitogen-activated protein kinase 10 (Mus musculus) (UniProt Q61831); experiment: JNK3 AlphaScreen Assay (AID 530); settings: JNK3 lysate, c-Jun phosphorylation; series mostly up to 11.4 µM;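 note: kinase came from lysate of stimulated human HepG2 cells; signal reports phosphorylation of biotinylated GST-cJun 1-79 at Ser73 with 10 µM ATP; % is set by controls: 0 for no effect and ±100 for the full control effect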
In short: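 Inhibitors reduce antibody binding to phosphorylated biotin-cJun, lowering AlphaScreen luminescence. Lysates from HepG2 cells pre-activated by IL-1beta plus TNF-alpha supplied JNK3; compounds were titrated.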

[7] = target: 3',5'-cyclic-AMP phosphodiesterase 4B (Homo sapiens) (UniProt Q07343); experiment: qHTS Assay for Inhibitors of PDE-IV (AID 607; active = well fitted activation curve with a large enough effect in the main read-out, with a control signal flat, not every such curve was filed as active; note: % of control where 0% means no effect); settings: HEK293 ACTOne CNG channel cells, membrane potential fluorescence; series mostly up to 22.9 µM
In short: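 HEK293 ACTOne cells with CNG channel (1000/well), endogenous PDE4; membrane potential dye, compounds up to 22.9 uM final. Fluorescence Ex 535/Em 590; RO 20-1724 (100 uM final) as reference.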

[8] = target: Glucocorticoid receptor (Homo sapiens) (UniProt P04150); experiment: GR-EFC Redistribution (AID 451; calls by dose curve; note: potency is the fitted concentration of half-maximal effect); settings: CHO-K1 GR-EFC translocation, beta-gal luminescence, 2 h
In short: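 CHO-K1 cells stably expressing nuclear-localized β-gal enzyme acceptor and GR fused C-terminally to the enzyme donor fragment; ligand-driven nuclear translocation restores β-gal by complementation. Compounds titrated up to 46 uM final, 2 h at 37 °C; luminescence read.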

Sequence of Glucocorticoid receptor (Homo sapiens) (P04150 whole entry, looked up, the tested form may be a part): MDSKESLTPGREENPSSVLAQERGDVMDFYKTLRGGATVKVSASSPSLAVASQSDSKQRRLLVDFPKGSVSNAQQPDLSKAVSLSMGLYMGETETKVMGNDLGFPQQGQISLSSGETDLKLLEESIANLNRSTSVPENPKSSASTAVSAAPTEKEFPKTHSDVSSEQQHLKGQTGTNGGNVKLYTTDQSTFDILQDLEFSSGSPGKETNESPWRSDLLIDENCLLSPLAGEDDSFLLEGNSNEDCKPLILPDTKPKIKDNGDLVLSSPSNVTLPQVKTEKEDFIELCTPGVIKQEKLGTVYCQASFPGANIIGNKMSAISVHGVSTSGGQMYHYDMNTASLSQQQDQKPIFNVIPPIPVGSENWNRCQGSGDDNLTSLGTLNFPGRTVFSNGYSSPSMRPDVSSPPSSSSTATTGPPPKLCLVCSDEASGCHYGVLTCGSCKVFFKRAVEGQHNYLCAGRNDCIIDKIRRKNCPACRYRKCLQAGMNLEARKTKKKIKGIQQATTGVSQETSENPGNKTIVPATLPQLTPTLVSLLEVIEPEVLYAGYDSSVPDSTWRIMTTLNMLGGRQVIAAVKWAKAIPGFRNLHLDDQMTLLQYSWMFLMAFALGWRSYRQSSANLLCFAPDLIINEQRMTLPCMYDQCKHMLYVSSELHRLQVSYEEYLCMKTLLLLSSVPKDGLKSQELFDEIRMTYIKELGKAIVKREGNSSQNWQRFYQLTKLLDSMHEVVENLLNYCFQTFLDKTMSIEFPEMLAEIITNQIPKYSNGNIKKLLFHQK
Sequence of Lysosomal acid glucosylceramidase (Homo sapiens) (P04062 whole entry, looked up): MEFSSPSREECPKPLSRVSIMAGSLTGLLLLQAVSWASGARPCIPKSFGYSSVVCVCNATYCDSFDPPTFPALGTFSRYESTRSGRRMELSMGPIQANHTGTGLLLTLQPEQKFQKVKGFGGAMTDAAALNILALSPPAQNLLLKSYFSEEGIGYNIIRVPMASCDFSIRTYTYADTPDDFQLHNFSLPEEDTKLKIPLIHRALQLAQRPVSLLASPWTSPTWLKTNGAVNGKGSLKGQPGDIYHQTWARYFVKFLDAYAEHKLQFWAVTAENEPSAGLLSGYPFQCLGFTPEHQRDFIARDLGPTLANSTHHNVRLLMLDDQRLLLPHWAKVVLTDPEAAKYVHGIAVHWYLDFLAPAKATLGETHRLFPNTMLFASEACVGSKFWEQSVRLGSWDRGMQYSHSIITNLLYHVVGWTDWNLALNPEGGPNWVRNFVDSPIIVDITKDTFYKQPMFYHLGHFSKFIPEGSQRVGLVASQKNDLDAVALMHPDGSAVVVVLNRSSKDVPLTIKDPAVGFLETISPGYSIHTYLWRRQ
Sequence of 3',5'-cyclic-AMP phosphodiesterase 4B (Homo sapiens) (Q07343 whole entry, looked up): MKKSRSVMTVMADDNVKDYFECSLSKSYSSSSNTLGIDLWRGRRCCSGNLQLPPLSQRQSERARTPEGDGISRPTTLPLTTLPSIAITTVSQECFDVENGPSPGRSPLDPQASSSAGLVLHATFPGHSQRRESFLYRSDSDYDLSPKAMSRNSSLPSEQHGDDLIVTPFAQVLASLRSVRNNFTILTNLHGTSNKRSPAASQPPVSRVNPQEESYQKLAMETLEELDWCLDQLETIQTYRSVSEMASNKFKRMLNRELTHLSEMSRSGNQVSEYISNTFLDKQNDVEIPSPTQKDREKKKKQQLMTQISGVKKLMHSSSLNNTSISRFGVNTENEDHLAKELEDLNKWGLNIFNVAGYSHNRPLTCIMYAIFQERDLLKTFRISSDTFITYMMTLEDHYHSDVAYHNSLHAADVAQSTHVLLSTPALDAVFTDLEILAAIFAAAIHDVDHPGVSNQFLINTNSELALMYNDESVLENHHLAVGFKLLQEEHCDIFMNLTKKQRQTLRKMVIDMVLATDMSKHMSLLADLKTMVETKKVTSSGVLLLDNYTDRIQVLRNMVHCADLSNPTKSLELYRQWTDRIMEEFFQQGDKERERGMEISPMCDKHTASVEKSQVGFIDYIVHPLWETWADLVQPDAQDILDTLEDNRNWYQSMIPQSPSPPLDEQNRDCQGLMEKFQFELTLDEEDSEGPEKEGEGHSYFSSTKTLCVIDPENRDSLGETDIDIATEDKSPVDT

CC(C)(CCC(C)(C)c1ccccc1)c1ccccc1
inactive: Potency [1] > 11.4 µM | activity change, negative = inhibition [2] -0.999% | activity change, negative = inhibition [3] 5.11% | activity, negative = inhibition [4] -2.84% | Potency [5] > 46 µM | Potency [6] | Potency [7]

Nc1nc(C(=O)O)c(N=Nc2ccccc2)c(=O)[nH]1
inactive: Potency [1] > 11.4 µM | activity change, negative = inhibition [2] 4.49% | activity change, negative = inhibition [3] -22.9% | activity, negative = inhibition [4] 7.24% | Potency [5] > 46 µM | Potency [8] > 9.22 µM | Potency [7]
